ugtP null kill: growth inhibition of ugtP-null S. aureus, primary screen, RN4220 ugtP deletion, OD600; growth inhibition, % (test concentration not listed); 330,000 tested, 0.54% active; 16 h; in the data active = growth inhibition above about 68%;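 note: plate controls were untreated wells for no effect and antibiotic for full effect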
Yp Topo-I inh: Yersinia pestis topoisomerase I inhibitors, primary screen, biochemical, cleavage product accumulation, plate reader, single point. DNA topoisomerase I (Yersinia pestis CO92). activity, % at 10 µM. 360,000 tested, 0.064% active. Y. pestis Topo-I cleavage product accumulation; in the data active = activity above about 50%, passing the limit was not always enough
PfHsp40 yeast: rescue of yeast from PfHsp40 toxicity, primary screen, S. cerevisiae, ATP luminescence | growth rescue, % at 12.5 µM | S. cerevisiae expressing PfHsp40, growth rescue | 340,000 tested, 0.68% active; in the data active = growth rescue above about 28%, passing the limit was not always enough;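 note: yeast W303a lacking pdr1 and pdr3 grown in galactose medium; growth measured after three days at 30 °C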
PrP 5UTR inh: inhibition of PrP 5' UTR reporter expression; 340,000 tested, 0.35% active; inhibition, % (concentration not given with the values); cell-based PrP 5' UTR mRNA reporter, plate reader; in the data active = inhibition above about 52%; note: 0 = median of the neutral control wells
RN4220 kill: growth inhibition of S. aureus RN4220, primary screen, OD600; 16 h; AID 1259311, 2017; inhibition, % (no concentration beside the values); 330,000 tested, 0.33% active; in the data active = inhibition above about 85%;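 note: plate controls were untreated cells for no effect and reference antibiotic for full effect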
BJeLR viability: MLPCN primary cell-based screen for lethality selective to Ras in HRASV12 cells | BJeLR (HRASV12) viability, CellTiter-Glo ATP luminescence, 48 h | inhibition, % (no concentration beside the values) | 300,000 tested, 0.17% active | AID 1554, 2009; in the data active = inhibition above about 50%
Numbers without * were called inactive; u = inconclusive; x = not tested or not shown. The list is not random: actives were taken first. Their share in the collection is about 1.4%.

SMILES | ugtP null kill | Yp Topo-I inh | PfHsp40 yeast | PrP 5UTR inh | RN4220 kill | BJeLR viability
O=C1c2ccccc2NC(c2ccc(-c3ccccc3F)o2)N1O (stereo not drawn) | -32.5 | 0.2 | 119.8* | -35.2 | 7.6 | x
CCCCNc1nc(CC)c2c(c1C#N)CCCC2 | 81.3* | 5.3 | 0.6 | -17.5 | -0.3 | 0.6
Cc1ccc(C)c(C(=O)O/N=C(\N)c2ccc(Br)cc2)c1 | -3.2 | 4.2 | 501.7* | -45.5 | -3.9 | 8.6
C#CCNC(=O)C1=CC(c2ccc(C(F)(F)F)cc2)CC(OCCCCO)O1 (stereo not drawn) | 2.7 | x | x | x | 9.4 | x
COc1ccc(/C=N/NC(=S)SC)cc1OC | x | -0.9 | 1.4 | -13.9 | x | 3.9
Cc1ccc(-c2cc(-c3ccccc3C)[nH]n2)c(O)c1 | 18.9 | 1.3 | u | -104.6 | -4.8 | x
On1ccccc1=S | x | -0.9 | 381.8* | -37.0 | x | x
CCCS(=O)(=O)c1nnnn1-c1cccc(OC)c1 | 41.7 | 6.2 | 408.2* | 10.4 | 15.5 | 2.7
Cc1c(CCC(=O)O)c(=O)oc2c(C)c3occ(-c4ccc(Cl)cc4)c3cc12 | 100.7* | 14.0 | 1.3 | -26.3 | 96.4* | -3.0
COC(=O)c1sc(-c2ccc(C(C)(C)C)cc2)cc1NC(=O)COCC(=O)O | 0.2 | 35.9 | 32.8* | -58.1 | 9.4 | 0.4
CC1CN(C(C)CO)C(=O)Cc2cc(NC(=O)Nc3ccccc3)ccc2OC1CN(C)C(=O)Nc1ccc2c(c1)OCO2 (stereo not drawn) | 4.2 | x | x | x | 6.8 | x
CCOc1cc(/C=C2\COc3ccccc3C2=O)cc(Br)c1OCC(=O)N(C)C | 18.9 | 7.2 | -0.2 | -17.6 | 24.2 | 65.3*
COc1ccc([C@H]2CC(=O)C=C(c3cc(Cl)ccc3C)C2)cc1 | x | 41.9 | 9.0 | -19.2 | x | x
O=C(Nc1ccc(O)c2c(=O)cc(-c3ccccc3Cl)oc12)c1ccccc1Cl | -0.2 | 8.1 | -0.1 | -19.4 | -5.4 | -16.4
CCn1cc(C(=O)O)c(=O)c2cc(F)c(N3CCN(C(=O)Nc4ccccc4)CC3)cc21 | 96.4* | 3.9 | -0.4 | -1.9 | 85.7 | 4.0
CCC[C@@H](CN1CCC[C@H]1CN1C(N)=NC[C@@H]1Cc1ccccc1)N1C[C@@H](Cc2ccccc2)N(CCc2ccc(Cl)c(Cl)c2)C1=N | x | -12.7 | 0.8 | -15.3 | x | x
O=C(NN=Cc1ccccc1Cl)c1[nH]c2ccc(Br)cc2c1-c1ccccc1 | -12.2 | x | x | x | 4.4 | x
C=C(C)C(=O)OC1CC(C)=CC(=O)C=C(C)C(O)C2OC(=O)C(=C)C12 (stereo not drawn) | -3.6 | x | x | x | 9.9 | x
CCCCC1CC1C(NC(=O)c1ccco1)c1ccc(C(=O)OC)cc1 (stereo not drawn) | 4.1 | x | x | x | 18.0 | x
CCOC(=O)C1C2COc3ccc(Cl)cc3C2N2C(=O)c3cc(Br)ccc3NC(=O)[C@@]12C (stereo partly drawn) | -30.7 | x | x | x | -12.9 | x
C=CCn1c(SCC(C)=O)nc2scc(-c3ccco3)c2c1=O | 8.3 | -11.4 | 0.5 | -13.7 | 3.5 | -1.1
CC(=O)c1cccc(NC(=O)CCc2nnc3ccc(NCc4ccc5c(c4)OCO5)nn23)c1 | -0.1 | 72.9* | 0.0 | -13.7 | -0.2 | -0.9
O=C(CCSc1ccc(Br)cc1)c1ccc(O)cc1 | 52.4 | -2.8 | 537.2* | -21.6 | -1.3 | -9.1
Cc1noc(C)c1NC(=O)Nc1cccc2c1OC(CN(C)S(=O)(=O)c1c(C)noc1C)C(C)CN(C(C)CO)C2=O (stereo not drawn) | 0.0 | x | x | x | -0.3 | x
CCn1cc(C(=O)O)c(=O)c2cc(F)c(N3CCN(S(=O)(=O)c4ccc5c(c4)OCCO5)CC3)cc21 | 100.1* | -1.8 | -0.5 | 17.4 | 99.9* | -3.8
SMILES | ugtP null kill | Yp Topo-I inh | PfHsp40 yeast | PrP 5UTR inh | RN4220 kill | BJeLR viability
c1ccc(Nc2ccccc2Nc2ccccn2)nc1 | -3.1 | 2.7 | -0.2 | -23.9 | 3.4 | 0.7
CC1CCCC(C)N1C(=O)c1ccc2c(c1)S(=O)(=O)c1ccccc1C2=O (stereo not drawn) | 2.9 | 25.7 | 69.8* | -25.3 | 4.7 | 2.3
Cc1ccc(Nc2cc(C)nn2-c2nc(C)cc(=O)[nH]2)cc1 | 99.1* | 12.0 | 13.2 | 28.5 | 97.6* | 39.7
COc1ccc2c(c1)CCC1C2CC[C@]2(C)C(C(=O)O)CC12 (stereo partly drawn) | 3.6 | x | x | x | 3.0 | x
CC(=NNC(=S)NCCc1ccccc1)c1cccs1 | -8.1 | x | x | x | 13.2 | x
CCC[C@@H](CN1CCC[C@H]1CN1C(N)=NC[C@@H]1Cc1ccccc1)N1C[C@@H]([C@H](C)CC)N(CCc2ccc(Cl)c(Cl)c2)C1=N | x | -0.3 | 3.0 | -5.6 | x | x
Cc1ccc(C(=O)Nc2cccc([N+](=O)[O-])c2)cc1S(=O)(=O)Nc1cccc(C(=O)O)c1 | 93.8* | 4.0 | -0.4 | -12.6 | 26.7 | 6.7
Fc1ccc2cc(CCOC3CCCCO3)ncc2c1 (stereo not drawn) | 4.5 | x | x | x | 6.0 | x
COc1cc(CCCN2C(=O)C(=O)NCC2C(C)O)cc(OC)c1OC (stereo not drawn) | -4.1 | x | x | x | 6.6 | x
Cc1ccc(C(=O)NC(=CCl)P(=O)(c2ccccc2)c2ccccc2)cc1 | -1.1 | x | x | x | 4.7 | x
CCCCCCCCC(=O)N1CCN(c2cc3c(cc2F)c(=O)c(C(=O)O)cn3CC)CC1 | 62.5 | -1.3 | -0.1 | x | 36.1 | 1.5
COc1ccc(/C=C/c2cc(-c3ccc(C)cc3)o[n+]2C)cc1 | 99.7* | 10.4 | 1.0 | -0.6 | 96.0* | 63.0*
O=C(O)CCC(=O)c1ccc2sc3ccccc3c2c1 | x | 11.1 | 121.6* | 24.0 | x | x
N#CC(c1ccc(Cl)cc1)c1nc2ccccc2nc1C(F)(F)F (stereo not drawn) | -14.2 | 1.6 | 53.2* | -34.8 | 0.4 | 8.6
CCOc1cc(/C=N/NC(N)=S)cc(Br)c1OCc1ccccc1C | x | 1.6 | 83.1* | -36.5 | x | 0.0
C=CC[C@@H](Cc1ccc(F)cc1)C(=O)OC[C@H]1CCCN1C(=O)[C@H](CC=C)CC(=O)N[C@H](CO)Cc1ccccc1 | x | 12.1 | 21.4 | -2.1 | x | x
Cc1cccc(C2(c3cccc(C)c3)OC(=O)c3ccccc32)c1 | 82.2* | 0.2 | -1.6 | -8.3 | -10.6 | 1.5
COC(=O)c1ccc2[nH]c(C3(O)CCCCC3)c(C)c2c1 | -25.7 | 13.4 | 0.9 | -22.2 | -2.7 | x
Oc1ccc(-c2nc3ccccc3s2)c(O)c1 | 27.4 | -11.1 | 243.8* | -66.7 | 16.7 | 4.5
CCN1C(=O)C2C(c3ccc(-c4ccc(OC)cc4)cc3)N[C@@](CC(C)C)(C(=O)OC)C2C1=O (stereo partly drawn) | 7.0 | x | x | x | 0.3 | x
O=S(=O)(/C(=C/c1ccc(C(F)(F)F)cc1)c1nc2ccccc2[nH]1)c1ccccc1 | 11.4 | -0.8 | -0.4 | -70.8 | 38.1 | 67.9*
